V-ATPase pH = alters yeast V-ATPase proton transport; S. cerevisiae, pHLuorin cytosolic pH fluorescence; response, % at 10 µM; 0.37% of 350,000 active; in the data active = response mostly above about 7.3%, no sharp cut-off; inactive = mostly below about 5.4%; note: actives read high
NSD2 inh = inhibitors of human histone methyltransferase NSD2. O96028. inhibition, % at 12.5 µM. AID 743445. NSD2 peptide methylation, AlphaScreen, 120 min. 0.54% of 310,000 active; in the data active = inhibition above about 50%
NPR2 activator = GC-B (human) receptor activation | P20594 | HEK293-GC-B cells, CNP EC30, cGMP TR-FRET; 0% at EC30 CNP, 100% saturating CNP | activation, % at 10 µM | 0.11% of 370,000 active;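 active = activation at 10 µM reaching about 35% in either raw or pattern-adjusted values, limit read from the data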
NPR1 activator = GC-A (human) enzyme activation | P16066 | 0.14% of 370,000 active | activation, % at 10 µM | HEK293 GC-A cells, cGMP TR-FRET, EC30 ANP; 0% at EC30 ANP, 100% saturating ANP | AID 1671463; in the data active = activation above about 40%
Efflux pump inh = inhibitors of Candida antifungal efflux pumps expressed in yeast. S. cerevisiae Candida pump triplex, Nile Red efflux. inhibition, % at 10 µM. 0.44% of 330,000 active. AID 485275;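 active = plate passing quality check with inhibition over a set limit, or well fluorescence over plate mean plus 4 SD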;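 note: Nile Red retained in pooled yeast measured as flow cytometry median fluorescence; 0% = buffer negative control and 100% = Enniatin B positive control; higher means more Nile Red kept so more efflux inhibition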
Rce1 inh = blocks yeast Ras-converting enzyme | yeast membranes, quenched prenylated peptide cleavage fluorescence | calls only | Q03530 | 0.27% of 290,000 active;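 active = fall in fluorescence gain of 50% or more versus controls, with final raw signal at or below 3038400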;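 note: plate controls were neutral control wells for no effect and wells lacking membranes for full effect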
* marks the source's active call; other numbers are inactive results; i = inactive; x = not tested or not shown; + = active, no number. Shown are actives, neighbours in structure and some others; about 1.6% of the full set was active somewhere.

SMILES | V-ATPase pH | NSD2 inh | NPR2 activator | NPR1 activator | Efflux pump inh | Rce1 inh
N#Cc1ccccc1N1CCN(S(=O)(=O)c2ccc3c(c2)CCC(=O)N3)CC1 | x | 0 | -4 | 1 | x | x
Cc1ccc(C)c(N(C)C(=O)c2cc3c(=O)[nH]c4ccc(C)cc4c3s2)c1 | 2 | -3 | 37* | 35 | 0 | i
CCC(=O)N1CCC2(CC1)Oc1ccc(Cl)cc1C(=O)C21CC(c2cccnc2)=NO1 (stereo not given) | -2 | x | 6 | 0 | 0 | i
O=C(O)/C=C/c1cn(-c2ccccc2)nc1-c1cccc([N+](=O)[O-])c1 | -3 | -9 | -3 | -4 | 0 | x
C(=N\N1CCN(Cc2ccccc2)CC1)/c1ccccc1 | 1 | 7 | 1 | 1 | 0 | i
CCOCCOC(=O)COc1ccc2c(-c3ccccc3)cc(=O)oc2c1 | 3 | -2 | 7 | 52* | 1 | i
Cc1n[nH]c(C)c1CCCCOc1ccccc1 | -2 | -2 | 5 | 4 | 0 | x
OC(CNCCC1C=Nc2ccccc21)Cn1c2ccc(Cl)cc2c2cc(Cl)ccc21 (stereo not given) | 7 | -1 | -6 | -13 | 0 | +
COc1cccc(-c2c(C(=O)N/N=C/c3sccc3C)nnn2-c2nonc2N)c1 | -5 | -4 | 1 | 2 | 0 | +
COc1nc(-c2ccccc2)ccc1-c1noc(-c2ccccc2F)n1 | 1 | 5 | -11 | 1 | 0 | +
COCCCNC(=O)c1cc2cc3cc(OC)ccc3nc2o1 | 2 | -3 | 0 | 9 | 0 | +
O=S(=O)(O)c1cc2oc(-c3ccccc3)nc2c2ccccc12 | 3 | x | -1 | 0 | 0 | +
O=c1c(Cl)c(Cl)cnn1Cc1nnc(-c2ccc(Cl)cc2)o1 | 0 | 4 | 9 | 49* | x | i
COc1ccc(C(C(=O)NC(C)(C)C)n2c(-c3ccc(=O)[nH]c3)nc3ccccc32)cc1 (stereo not given) | x | x | 45* | 45* | x | x
COc1ccc2cc(C(=O)C3CCCN(C(=O)CCc4cnn(C)c4)C3)ccc2c1 (stereo not given) | 2 | 0 | -6 | -3 | 0 | +
COc1ccccc1-c1cc(C(F)(F)F)nc(S(=O)(=O)CCCC(=O)N2CCOCC2)n1 | 1 | -1 | 4 | 70* | 0 | i
Cc1c(NC(=O)C2CCCN(S(=O)(=O)c3ccccc3[N+](=O)[O-])C2)c(=O)n(-c2ccccc2)n1C (stereo not given) | x | -2 | -5 | -1 | x | x
CCCCN1CC(=O)N2[C@H](C[C@@]3(n4ccc5ccccc54)c4ccccc4N(S(=O)(=O)c4ccccc4)[C@@H]23)C1=O | x | x | 9 | 1 | x | x
O=c1c2ccccc2nc2n1CCCCN2 | 5 | 10 | 4 | 2 | 0 | +
CCOC(=O)C1=C(C)N=c2s/c(=C/c3cccc([N+](=O)[O-])c3O)c(=O)n2C1c1cc(OC)c(OC)c(OC)c1 (stereo not given) | 0 | 49 | -7 | -3 | 1 | i
CCCCCCCCN1C(=O)N2Cc3cc(OC)ccc3C2CS1(=O)=O (stereo not given) | x | x | 7 | -1 | x | x
N#Cc1c(N)[nH]c2ccc(Sc3ccccc3)cc12 | 6 | -2 | 44* | 59* | x | x
CCOC(=O)c1c(C)oc2c1c(C=NCCO)c(O)c1ccccc12 | 4 | 101* | -3 | -8 | x | i
CCOC(=O)COc1ccc(/C=C2\NC(=S)N(CC)C2=O)cc1 | -5 | 1 | 51* | 44* | 1 | i
CCN1C(=S)N[C@@H](c2cccs2)C(C(=O)OC)=C1C | -2 | x | 35* | 29 | 0 | i
N#CCOC(=O)c1sccc1-n1cccc1 | 1 | 3 | 3 | 1 | 0 | i
CN(C)S(=O)(=O)c1cccc(C(=O)N/N=C\c2cccc(C#N)c2)c1 | x | -1 | 1 | -3 | x | x
Oc1ccc2[nH]cc(CCc3ccccc3)c2c1-c1ccccc1 | x | x | -1 | 12 | x | x
COc1cc(NCCCC(C)N)c2ncccc2c1 (stereo not given) | 1 | 141* | 3 | 4 | x | i
Cc1oc2c(CN3CCCC3)c(O)ccc2c(=O)c1-c1ccc(Br)cc1 | -2 | 27 | 0 | 0 | 0 | +

Screening data as filed in PubChem BioAssay.
